Source: PubChem BioAssay (National Center for Advancing Translational Sciences (NCATS))
Shown are actives, neighbours in structure and some others; about 4.7% of the full set was active somewhere.
D1 agonist – Allosteric Agonists of the Human D1 Dopamine Receptor: qHTS | actives 1% (n = 360,000) | D(1A) dopamine receptor (Homo sapiens), P21728 | activation, % at 2 µM | HEK293 T-REx D1 cells, calcium flux, agonist mode; also: 0% is about no effect
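Inducible HEK293 T-REx D1 cells, force-coupled to calcium signalling, were plated at 4000 cells/well with tetracycline and held overnight at 30 C. After no-wash calcium dye loading, compound-evoked calcium rise over 180 s flagged agonists.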
D1 PAM – Potentiators of Human D1 Dopamine Receptor: qHTS. actives 0.036% (n = 360,000). potentiation, % at 10 µM. D(1A) dopamine receptor (Homo sapiens), P21728. AID 504651, 2011. HEK293 TREx D1 cells, calcium flux, dopamine EC20 potentiation; in the data active = potentiation above about 30%; also: 0% is about no effect
TRHR agonist – qHTS for Small Molecule Agonists and Allosteric Enhancers of Human TRH Receptor: Primary Screen for Agonists | Thyrotropin-releasing hormone receptor (Homo sapiens), P34981 | TRHR cells, calcium flux fluo-8, FDSS agonist mode | activation, % at 2 µM | actives 0.18% (n = 360,000); also: 0% is about no effect
Target sequence (P34981 whole entry, looked up): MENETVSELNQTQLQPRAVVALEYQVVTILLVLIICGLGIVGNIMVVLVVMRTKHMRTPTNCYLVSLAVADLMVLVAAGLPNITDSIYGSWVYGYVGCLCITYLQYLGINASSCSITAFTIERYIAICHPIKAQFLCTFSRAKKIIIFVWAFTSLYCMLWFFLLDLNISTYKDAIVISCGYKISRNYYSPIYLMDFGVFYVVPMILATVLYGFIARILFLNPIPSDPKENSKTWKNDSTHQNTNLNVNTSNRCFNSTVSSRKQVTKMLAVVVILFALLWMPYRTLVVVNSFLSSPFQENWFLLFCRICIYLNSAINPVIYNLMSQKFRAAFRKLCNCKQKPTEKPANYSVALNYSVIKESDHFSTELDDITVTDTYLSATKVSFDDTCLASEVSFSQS
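Steps: seed TRHR cells overnight; add fluo-8 no-wash Ca dye, RT 30 min–1.5 h; record 10 s baseline; pin-transfer compounds; monitor fluorescence 1 cycle/s for the agonist window. Calcium increases flag candidate agonists.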
TRHR PAM – qHTS for Small Molecule Agonists and Allosteric Enhancers of Human TRH Receptor: Primary Screen for Enhancers | Thyrotropin-releasing hormone receptor (Homo sapiens), P34981 | TRHR cells, fluo-8 calcium fluorescence, EC20 TRH enhancement | enhancement, % at 2 µM | actives 0.66% (n = 360,000) | AID 493056, 2011; in the data active = enhancement above about 30%; also: 0% is about no effect
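Enhancer read-out: after compound pinning and an initial kinetic agonist-mode read, an EC20 of TRH (10 nM final) was injected and fluo-8 calcium signal (Ex 480/Em 530) followed at 1 s/cycle for 100 cycles in TRHR-expressing cells.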
D1 antagonist – Antagonist of Human D 1 Dopamine Receptor: qHTS | D(1A) dopamine receptor (Homo sapiens), P21728 | HEK293 TREx D1 cells, calcium flux, dopamine EC80; active compounds read low | activity change, negative = inhibition, % at 10 µM | actives 3.2% (n = 360,000); in the data active = activity change below about -30%; also: % is scaled to controls: 0 for no effect and ±100 for the full control effect
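Tetracycline-induced HEK293 Trex D1 cells, force-coupled to calcium, dye-loaded; compounds added and read 180 s, then EC80 dopamine added and calcium flux tracked kinetically another 180 s.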
Numbers without * were called inactive; . = not tested or not shown. Rule as the data show it, unless noted: active = activation above about 30%; inactive = the rest.

SMILES | D1 agonist | D1 PAM | TRHR agonist | TRHR PAM | D1 antagonist
CN(C)c1ccc(C=C(c2nnnn2-c2ccccc2)c2nnnn2-c2ccccc2)cc1 | 61.4* | -9.6 | 7.3 | 4.0 | 13.9
O=C(NC(=S)NCc1nc2ccccc2[nH]1)c1ccccc1F | 2.5 | -3.5 | -0.9 | -2.0 | -24.0
O=C(Nc1nc(-c2cc3ccccc3oc2=O)cs1)c1ccco1 | -0.5 | -8.0 | 0.5 | 0.5 | -63.7*
Cc1cccc(C(C)(C)C)c1OCCN1CCCC1 | 3.8 | -4.8 | 0.2 | -2.1 | -31.7*
COCCNC(=S)N/N=C(\C)c1ccc(O)cc1 | 3.5 | -4.5 | -0.8 | -4.8 | -15.5
CC1CC(C)CN(C(=O)C2CCCN(c3ncnc4c3nc3n4CCCCC3)C2)C1 (configuration not stated) | -1.9 | 5.0 | -1.5 | 5.7 | 10.7
CC(=O)n1c(C=Nc2ccc(Cl)cc2)c(O)c2ccccc21 | 39.5* | 1.1 | -4.4 | 8.9 | 1.6
Cc1cc(O)c2c(C)c(CC(=O)NCc3ccccc3Cl)c(=O)oc2c1 | 0.6 | -3.0 | -0.4 | 0.2 | -35.2*
CCCc1cc(=O)oc2c(CN(CC)CC)c(O)c(Cl)cc12 | 2.6 | 8.7 | 0.2 | 3.4 | -43.6*
COc1ccc(-c2cn3nc(N4CCCC(C(=O)NCc5ccccc5Cl)C4)sc3n2)cc1 (configuration not stated) | -0.3 | -0.1 | 0.3 | 7.2 | -6.6
CC(C)(C)OC(=O)Cc1nnc(C(C(=O)OCc2ccccc2)c2ccccc2)o1 (configuration not stated) | 9.2 | 1.4 | 1.2 | -0.4 | 9.3
CCN(C(=O)COC(=O)C1=COCCO1)c1c(N)n(Cc2ccccc2)c(=O)[nH]c1=O | 1.4 | 5.2 | 0.0 | 7.8 | -1.2
COc1ccccc1N1CCN(C(=O)c2cc3c(=O)n(Cc4ccco4)ccc3nc2C)CC1 | 0.7 | -6.2 | 0.0 | 0.2 | -8.9
CCN(CC)c1ccc(NC(=O)C2CCN(S(=O)(=O)c3c(C)noc3/C=C/c3ccccc3F)CC2)c(C)c1 | 1.2 | 1.8 | 0.1 | -0.3 | 12.7
Cc1cc(=O)n2[nH]c(SCc3ccccc3)nc2n1 | -0.1 | -0.6 | -0.2 | -9.5 | 3.8
Cc1cc(Nc2cccc(Cl)c2C)n2nc(Cc3ccccc3)nc2n1 | 3.4 | 0.3 | -2.3 | 8.2 | 2.4
Cn1nnnc1Sc1ncnc2scc(-c3ccc4c(=O)ccoc4c3)c12 | 0.6 | 8.1 | 0.5 | 1.2 | 21.6
Cn1c(=O)c2c(c3ccccc31)OC(=O)CC2c1ccc(C(F)(F)F)cc1 (configuration not stated) | -0.2 | -1.9 | 0.0 | -3.7 | 1.5
COc1cc2c(cc1OC)C(COc1ccc3c(C)cc(=O)oc3c1)N(C(=O)CC(C)C)CC2 (configuration not stated) | 3.2 | -0.1 | -0.1 | 0.2 | 4.3
Cc1cc(C)nc(SCC(=O)c2ccc(O)cc2O)n1 | 3.9 | 1.8 | -0.6 | 6.7 | -42.7*
Nc1nc(-c2ccccc2)c(-c2ccc([N+](=O)[O-])cc2)s1 | 71.3* | -3.6 | 21.5 | 7.7 | -4.0
CN1CCc2c(sc3c2C(=O)NC(c2ccc(C(C)(C)C)cc2)N3)C1 (configuration not stated) | 37.3* | 2.6 | 9.3 | 0.4 | 2.5
CCn1c(CNc2ccc(Cl)cc2)nnc1SCC(=O)OC1CCCCC1 | 8.7 | -4.1 | 0.0 | -4.1 | 0.4
O=C(Nc1ccc(Oc2cccnc2)cc1)C1CCN(Cc2cccc(Cl)c2)CC1 | 49.4* | -11.9 | 0.8 | 2.0 | -37.0*
O=C(Cc1ccc(O)cc1)N/N=C/c1cccs1 | 2.4 | -1.1 | 0.7 | -1.9 | 16.1
SMILES | D1 agonist | D1 PAM | TRHR agonist | TRHR PAM | D1 antagonist
O=C(Oc1ccc(Nc2ncnc3ccccc23)cc1)c1cccnc1 | -0.9 | -2.7 | 1.4 | -3.6 | -47.1*
COc1ccc(NC(=O)CCS(=O)(=O)c2ccc(OC)cc2)cc1 | -0.6 | -11.9 | -2.0 | 5.5 | -41.7*
OCCNCC(O)Cn1c2ccccc2c2ccccc21 (configuration not stated) | 2.7 | -3.4 | 0.2 | 2.6 | 3.6
CCCn1c(=O)c(C(=O)NNC(=O)c2ccc(Cl)cc2Cl)c(O)c2ccccc21 | 41.2* | -6.0 | 4.1 | -1.0 | -12.9
CNCCCC1c2ccccc2C=Cc2ccccc21 | 42.8* | -5.2 | 2.9 | 27.5 | -21.9
NC(=O)C1CCN(CCC(=O)Nc2ccc(Br)cc2)CC1 | 4.2 | -1.8 | 0.5 | 34.2* | 16.4
COc1ccc(OC)c(-c2cc(C(F)(F)F)c3c(n2)sc2c(O)cc(=O)[nH]c23)c1 | 5.2 | -7.8 | 1.3 | -6.1 | 10.2
Nc1nc(CN2CCN(c3ccccc3)CC2)nc(Nc2ccc(Cl)cc2)n1 | 0.5 | -6.5 | -0.7 | 0.0 | -40.1*
O=C(Nc1cccc([N+](=O)[O-])c1)c1cccc(C(=O)Nc2cccc([N+](=O)[O-])c2)c1 | 18.7 | -0.9 | -0.7 | 13.9 | -18.8
NC(=O)NC(c1ccccc1)c1ccccc1 | 184.7* | 34.8* | 0.7 | -5.1 | .
COc1cc(/C=C2\N=C(c3ccccc3)OC2=O)ccc1OC(C)=O | 10.9 | 1.1 | 1.0 | -3.8 | -7.6
Cc1ccc2c(c1)N(C(=O)CCC(=O)NCc1cccs1)CCO2 | 0.8 | -0.3 | -0.6 | -3.3 | 4.7
Cc1ccccc1-n1nc(CO)c(C(=O)NCCc2ccccc2)n1 | -1.3 | -0.3 | -2.8 | 0.0 | 0.6
CCOc1ccc([N+](=O)[O-])c(N)c1 | 0.7 | -4.9 | 1.0 | 0.0 | -33.1*
O=C(NCCc1ccccc1Cl)c1ccc2c(c1)nc1n2CCCCC1 | -0.9 | 2.5 | -0.5 | 4.6 | -5.9
CCCCN(C)C(=O)c1ccc2c(=O)n3nc(Nc4cc(C)ccc4C)sc3nc2c1 | 3.2 | -3.5 | -0.7 | 14.6 | -67.9*
